# Reference: PubChem BioAssay
# Records with an inconclusive call do not appear. The source made the active and inactive calls.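 Rule for the calls, unless noted: active = normalized viability below 100% at a tested concentration; inactive = the rest.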
# Legend:
# [1] = growth inhibition of DIPG glioma cells, dose response, cell-based, SU-DIPG-XVII, MIPE5.0, CellTiter-Glo, qHTS (AID 1347060; cut-off not given, nearly all actives have AC50 up to about 26 µM;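 note: cells exposed to compound for 48 hours before viability readout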); settings: SU-DIPG-XVII viability, CellTiter-Glo ATP luminescence
# [2] = growth inhibition of DIPG glioma cells, dose response, cell-based, JHH-DIPG-1, MIPE4.0, CellTiter-Glo, qHTS (AID 1347062; cut-off not given, nearly all actives have AC50 up to about 27 µM;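 note: cells exposed to compound for two days before readout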); settings: JHH-DIPG-1 viability, CellTiter-Glo ATP luminescence
# [3] = growth inhibition of DIPG glioma cells, dose response, cell-based, SU-DIPG-XIII, MIPE5.0, CellTiter-Glo, qHTS (AID 1347064; cut-off not given, nearly all actives have AC50 up to about 23 µM;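 note: cells exposed to compound for 48 hours before the viability read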); settings: SU-DIPG-XIII viability, CellTiter-Glo ATP luminescence
# [4] = viability loss in pontine glioma line – cell-based, SU-DIPG-XXV, MIPE5.0, CellTiter-Glo, qHTS, dose response (AID 1347065; cut-off not given, nearly all actives have AC50 up to about 26 µM;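 note: cells exposed to compound for 48 hours before ATP readout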); settings: CellTiter-Glo ATP luminescence
# [5] = SU-DIPG-VI glioma cell viability, MIPE4.0 library, CellTiter-Glo luminescence, qHTS (AID 1347066; cut-off not given, nearly all actives have AC50 up to about 30 µM;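 note: cells exposed to compound for 48 hours before readout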); settings: CellTiter-Glo ATP luminescence
# [6] = JHH-DIPG-1 glioma cell viability, MIPE5.0 library, CellTiter-Glo luminescence, qHTS (AID 1347067; cut-off not given, nearly all actives have AC50 up to about 26 µM;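 note: cells exposed to compound for 48 hours before readout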); settings: JHH-DIPG-1 glioma viability, CellTiter-Glo ATP luminescence
# [7] = SU-DIPG-XXV glioma cell viability, MIPE5.0 library, qHTS (AID 1347068; cut-off not given, nearly all actives have IC50 up to about 30 µM;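 note: cells exposed to compound for 48 hours before viability readout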)
# [8] = sensitizers of A549 cells to miR-34 induction, primary screen, imaging, A549 dox-inducible miR-34, nuclei and caspase counts (AID 1347080;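 active = compounds whose cell count with miR-34 switched on is under 0.7 times the count with it off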); settings: A549 miR-34 inducible, Hoechst nuclei count, 48 h
# [9] = modifiers of HSF1 nuclear foci, imaging, Selleck Cancer Library (AID 1347162; in the data active = plate-normalised HSF1 focus index below about 0.46); settings: human cells, at 10 µM; SSMD: measured here: HSF1 foci SSMD mean; cell count: measured here: cell number; plate-normalised HSF1 focus index: stronger effect = lower value
# [10] = survival rescue of mitochondrial mutant cells in low glucose, primary screen, MELAS cybrids, Rieske KO mouse fibroblasts, CellTiter-Glo (AID 1508586;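 active = mean z-score across replicates of 1.96 or higher in either the MELAS or the Rieske mutant cell line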;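 note: z relative to plate mean and SD of compound and empty wells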)
# [11] = ovarian cancer cell viability with rucaparib, profiling panel, oncology-focused library, rucaparib conditional (AID 1508598); settings: patient-derived ovarian cancer cells, CellTiter-Glo viability, 144 h, stronger effect = lower value
# [12] = LFS_MB_P medulloblastoma growth inhibition, cell-based, chromothripsis tumors, cisplatin or BGB combos (AID 1671449; in the data active = inhibition above about 80%;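 note: cells exposed for 96 hours; 0% = vehicle DMSO and 100% = killing by high DMSO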); settings: LFS_MB_P medulloblastoma cells
# [13] = HDN33 neuroblastoma growth inhibition, cell-based, chromothripsis tumors, cisplatin or BGB combos (AID 1671450; in the data active = inhibition above about 80%;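 note: cells exposed to compound for four days; 0% = vehicle DMSO and 100% = cell killing by high DMSO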); settings: HDN33 neuroblastoma cells, stronger effect = higher value
# [14] = ICB984 medulloblastoma cell growth inhibition, synergistic combos for chromothripsis tumors, cisplatin or BGB combos (AID 1671451; call rule not given here;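 note: cells exposed for 96 hours before readout; 0% = vehicle DMSO and 100% = killing by high DMSO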); settings: ICB984 medulloblastoma cells, drug combinations, stronger effect = higher value
# [15] = HTB85 osteosarcoma cell growth inhibition, synergistic combos for chromothripsis tumors, BGB or cisplatin IC20 combos (AID 1671453; in the data active = inhibition above about 80%;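 note: cells exposed for 96 hours before readout; 0% = vehicle DMSO and 100% = high DMSO killing control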); settings: HTB85 osteosarcoma cells, drug combinations, stronger effect = higher value
# [16] = MDA-MB-436 breast carcinoma cell growth inhibition, synergistic combos for chromothripsis tumors, BGB or cisplatin combos (AID 1671458; call rule not given here;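 note: cells exposed for 96 hours; 0% = vehicle DMSO and 100% = killing by high DMSO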); settings: MDA-MB-436 breast carcinoma growth inhibition, drug combinations, stronger effect = higher value
# [17] = growth inhibition of BT084 medulloblastoma cells, cell-based, ICGC_MB145, cisplatin and BGB IC40 combos (AID 1671461; in the data active = inhibition above about 80%;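 note: cells exposed to drugs for 96 hours; 0% = vehicle DMSO and 100% = high DMSO full killing control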); settings: drug combinations, stronger effect = higher value
# [18] = growth inhibition of RCMB18 medulloblastoma cells, cell-based, cisplatin and BGB IC40 combos (AID 1671462; in the data active = inhibition above about 80%;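 note: cells exposed to compound for four days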); settings: stronger effect = higher value
# [19] = growth inhibition of CRL1545 osteosarcoma cells, cell-based, cisplatin and BGB IC20 combos (AID 1671464; in the data active = inhibition above about 80%;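 note: cells exposed to compound for 96 hours before readout; 0% = vehicle DMSO and 100% = high DMSO killing control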); settings: stronger effect = higher value
# [20] = measured here: with BGB IC20 combination, at 0.5 µM
# [21] = measured here: with cisplatin IC20 combination, at 0.5 µM
compound,measurement,setting,value
Nc1ccccc1NC(=O)c1ccc(CNc2nccc(-c3cccnc3)n2)cc1,AC50,[1],2630 nM (active)
same,AC50,[2],1480 nM (active)
same,AC50,[3],1480 nM (active)
same,AC50,[4],590 nM (active)
same,AC50,[5],1180 nM (active)
same,AC50,[6],1180 nM (active)
same,IC50,[7],2630 nM (active)
same,fold change,"[8]; stronger effect = lower value, cell number ratio, induced over uninduced",1.16 (inactive)
same,fold change,[8]; measured here: relative caspase fold change +Dox/-Dox,0.733
same,cell count,"[8]; measured here: total cells with miR-34 induction, stronger effect = lower value",1740
same,cell count,[8]; measured here: total cells without miR-34 induction,1500
same,SSMD,[9],2.12
same,cell count,[9],7260
same,plate-normalised HSF1 focus index,[9],1.13 (inactive)
same,z-score,"[10]; MELAS cybrid survival, CellTiter-Glo 48 h, stronger effect = higher value",-0.546 (inactive)
same,z-score,"[10]; Rieske KO mouse fibroblast survival, CellTiter-Glo 72 h",-2.11
same,viability,"[11]; at 0.000305 µM, OCI-C5x cells, with rucaparib 10 µM, 100% = cells with rucaparib alone",107% (inactive)
same,viability,"[11]; at 0.000305 µM, OCI-C5x cells, without rucaparib",111% (inactive)
same,viability,"[11]; at 0.000305 µM, OCI-P5x cells, with rucaparib 20 µM, 100% = cells with rucaparib alone",122% (inactive)
same,viability,"[11]; at 0.000305 µM, OCI-P5x cells, without rucaparib",119% (inactive)
same,viability,"[11]; at 0.00122 µM, OCI-C5x cells, with rucaparib 10 µM, 100% = cells with rucaparib alone",112% (inactive)
same,viability,"[11]; at 0.00122 µM, OCI-C5x cells, without rucaparib",110% (inactive)
same,viability,"[11]; at 0.00122 µM, OCI-P5x cells, with rucaparib 20 µM, 100% = cells with rucaparib alone",110% (inactive)
same,viability,"[11]; at 0.00122 µM, OCI-P5x cells, without rucaparib",116% (inactive)
same,viability,"[11]; at 0.00488 µM, OCI-C5x cells, with rucaparib 10 µM, 100% = cells with rucaparib alone",118% (inactive)
same,viability,"[11]; at 0.00488 µM, OCI-C5x cells, without rucaparib",115% (inactive)
same,viability,"[11]; at 0.00488 µM, OCI-P5x cells, with rucaparib 20 µM, 100% = cells with rucaparib alone",107% (inactive)
same,viability,"[11]; at 0.00488 µM, OCI-P5x cells, without rucaparib",108% (inactive)
same,viability,"[11]; at 0.0195 µM, OCI-C5x cells, with rucaparib 10 µM, 100% = cells with rucaparib alone",119% (inactive)
same,viability,"[11]; at 0.0195 µM, OCI-C5x cells, without rucaparib",117% (inactive)
same,viability,"[11]; at 0.0195 µM, OCI-P5x cells, with rucaparib 20 µM, 100% = cells with rucaparib alone",101% (inactive)
same,viability,"[11]; at 0.0195 µM, OCI-P5x cells, without rucaparib",96.7% (active)
same,viability,"[11]; at 0.0781 µM, OCI-C5x cells, with rucaparib 10 µM, 100% = cells with rucaparib alone",110% (inactive)
same,viability,"[11]; at 0.0781 µM, OCI-C5x cells, without rucaparib",101% (inactive)
same,viability,"[11]; at 0.0781 µM, OCI-P5x cells, with rucaparib 20 µM, 100% = cells with rucaparib alone",103% (inactive)
same,viability,"[11]; at 0.0781 µM, OCI-P5x cells, without rucaparib",94.4% (active)
same,viability,"[11]; at 0.313 µM, OCI-C5x cells, with rucaparib 10 µM, 100% = cells with rucaparib alone",67.3% (active)
same,viability,"[11]; at 0.313 µM, OCI-C5x cells, without rucaparib",71.1% (active)
same,viability,"[11]; at 0.313 µM, OCI-P5x cells, with rucaparib 20 µM, 100% = cells with rucaparib alone",72% (active)
same,viability,"[11]; at 0.313 µM, OCI-P5x cells, without rucaparib",77.1% (active)
same,viability,"[11]; at 1.25 µM, OCI-C5x cells, with rucaparib 10 µM, 100% = cells with rucaparib alone",6.09% (active)
same,viability,"[11]; at 1.25 µM, OCI-C5x cells, without rucaparib",5.69% (active)
same,viability,"[11]; at 1.25 µM, OCI-P5x cells, with rucaparib 20 µM, 100% = cells with rucaparib alone",15.2% (active)
same,viability,"[11]; at 1.25 µM, OCI-P5x cells, without rucaparib",19.7% (active)
same,viability,"[11]; at 5 µM, OCI-C5x cells, with rucaparib 10 µM, 100% = cells with rucaparib alone",5.71% (active)
same,viability,"[11]; at 5 µM, OCI-C5x cells, without rucaparib",5.7% (active)
same,viability,"[11]; at 5 µM, OCI-P5x cells, with rucaparib 20 µM, 100% = cells with rucaparib alone",9.81% (active)
same,viability,"[11]; at 5 µM, OCI-P5x cells, without rucaparib",8.93% (active)
same,inhibition,"[12]; at 0.5 µM, stronger effect = higher value",2.35% (inactive)
same,inhibition,"[12]; measured here: combination with BGB IC20, at 0.005 µM",-20.9%
same,inhibition,"[12]; measured here: combination with BGB IC40, at 0.005 µM",-59.1%
same,inhibition,"[12]; measured here: combination with BGB IC40, at 0.05 µM",-23.9%
same,inhibition,"[12]; measured here: combination with cisplatin, at 0.5 µM, stronger effect = higher value",45.4%
same,inhibition,"[12]; measured here: combination with cisplatin, at 5 µM, stronger effect = higher value",109%
same,inhibition,"[13]; BGB combo, at 5 µM",98.8%
same,inhibition,[13]; at 0.5 µM,51.5% (inactive)
same,inhibition,"[13]; cisplatin combo, at 5 µM",100%
same,inhibition,[13]; [20],59.9%
same,inhibition,[13]; [21],50.6%
same,inhibition,"[13]; single agent, at 5 µM",99.4%
same,inhibition,"[14]; BGB IC20 combo, at 0.005 µM",8.79%
same,inhibition,"[14]; BGB IC40 combo, at 0.005 µM",19.9%
same,inhibition,"[14]; BGB IC40 combo, at 0.05 µM",92.5%
same,inhibition,[14]; at 0.5 µM,-29.5% (inactive)
same,inhibition,"[14]; cisplatin combo, at 0.05 µM",92.7%
same,inhibition,"[14]; cisplatin combo, at 0.5 µM",-33.3%
same,inhibition,"[14]; cisplatin combo, at 5 µM",-7.7%
same,inhibition,"[14]; measured here: 5 uM single agent, at 5 µM",-12.8%
same,inhibition,[15]; at 0.5 µM,18.4% (inactive)
same,inhibition,"[15]; measured here: with BGB IC20, at 0.5 µM",20.6%
same,inhibition,"[15]; measured here: with BGB IC20, at 5 µM",98.9%
same,inhibition,"[15]; measured here: with cisplatin IC20, at 0.5 µM",17.4%
same,inhibition,"[15]; measured here: with cisplatin IC20, at 5 µM",99.2%
same,inhibition,"[15]; single agent, at 5 µM",99.2%
same,inhibition,[16]; at 0.5 µM,23.7% (inactive)
same,inhibition,"[16]; measured here: BGB combination, at 0.5 µM",20.7%
same,inhibition,"[16]; measured here: BGB combination, at 5 µM",64.6%
same,inhibition,"[16]; measured here: cisplatin combination, at 0.5 µM",9.8%
same,inhibition,"[16]; measured here: cisplatin combination, at 5 µM",64%
same,inhibition,[17]; at 0.5 µM,50.1% (inactive)
same,inhibition,"[17]; cisplatin combination, at 0.5 µM",50.8%
same,inhibition,"[17]; cisplatin combination, at 5 µM",83.4%
same,inhibition,"[17]; measured here: BGB IC40 combination 0.05 uM, at 0.05 µM",-5.63%
same,inhibition,"[17]; single agent, at 5 µM",99.8%
same,inhibition,[18]; at 0.5 µM,56.4% (inactive)
same,inhibition,"[18]; cisplatin combo, at 5 µM",95.3%
same,inhibition,"[18]; measured here: BGB IC40 combination, at 0.05 µM",-6.4%
same,inhibition,"[18]; measured here: combination with cisplatin, at 0.5 µM",76.3%
same,inhibition,"[18]; single agent, at 5 µM",94.7%
same,inhibition,[19]; at 0.5 µM,66.9% (inactive)
same,inhibition,[19]; [20],49.6%
same,inhibition,[19]; [21],75.1%
same,inhibition,"[19]; single agent, at 0.05 µM",31.7%
same,inhibition,"[19]; single agent, at 5 µM",90.8%
